# Results published in PubChem BioAssay (NCI).
# About 79,000 compounds went through this panel and 15% of them were active in at least one assay; those are over-represented in the sample as a whole. Unmarked numbers belong to inactive results. Activity calls are given as the source filed them. No stated cut-off is given here; in the data, active means growth inhibition above about 70%; inactive means the rest.
# Columns and labels:
# [1] = NCI Yeast Anticancer Drug Screen. Data for the rad50 strain (AID 155);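 further: 0% = growth of vehicle-only cultures of the same strain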; details: S. cerevisiae rad50 strain growth inhibition, active compounds read high
# Outline: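 Yeast carrying a defined DNA repair defect were exposed to test compounds, and growth was compared with vehicle-treated controls to give percent inhibition.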
# [2] = NCI Yeast Anticancer Drug Screen. Data for the mec2-1 strain (AID 157); details: S. cerevisiae mec2-1 strain, active compounds read high
# Outline: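 Strain: mec2-1 (DNA repair/cell cycle alteration). Compound exposure, then growth measured; inhibition expressed relative to vehicle.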
# [3] = NCI Yeast Anticancer Drug Screen. Data for the sgs1 mgt1 strain (AID 161);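 further: 0% = growth of cultures given vehicle only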; details: S. cerevisiae sgs1 mgt1 strain, active compounds read high
# Outline: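 Genetically altered yeast, compound exposure, growth inhibition relative to vehicle.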
# [4] = NCI Yeast Anticancer Drug Screen. Data for the cln2 rad14 strain (AID 165);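 further: 0% = growth equal to vehicle treated cultures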; details: S. cerevisiae cln2 rad14 strain, active compounds read high
# Outline: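 Compounds are applied to the cln2 rad14 yeast strain, and growth is then compared with that of vehicle-treated cultures to give inhibition.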
# [5] = NCI Yeast Anticancer Drug Screen. Data for the bub3 strain (AID 167); details: S. cerevisiae bub3 mutant strain, active compounds read high
# Outline: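 Compounds were applied to a genetically altered yeast strain carrying a cell-cycle control defect. Growth inhibition was scored against vehicle-treated controls.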
# [6] = NCI Yeast Anticancer Drug Screen. Data for the mlh1 rad18 strain (AID 175); details: S. cerevisiae mlh1 rad18 strain growth inhibition, active compounds read high
# Outline: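 Read-out is yeast growth inhibition, calculated against vehicle-only controls. The compound was applied to a strain engineered with DNA damage repair alterations.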
# [7] = at 5.0 µM (retest, dose inferred, filed as 0.5)
# [8] = at 50.0 µM (retest, dose inferred, filed as 5.0)
Compound,"growth inhibition [1, 7]","growth inhibition [1, 8]",growth inhibition ([1]; at 50.0 µM),"growth inhibition [2, 7]","growth inhibition [2, 8]",growth inhibition ([2]; at 50.0 µM),"growth inhibition [3, 7]","growth inhibition [3, 8]",growth inhibition ([3]; at 50.0 µM),"growth inhibition [4, 7]","growth inhibition [4, 8]",growth inhibition ([4]; at 50.0 µM),"growth inhibition [5, 7]","growth inhibition [5, 8]",growth inhibition ([5]; at 50.0 µM),"growth inhibition [6, 7]","growth inhibition [6, 8]",growth inhibition ([6]; at 50.0 µM)
Clc1nc2cc3nc(Cl)c(Cl)nc3cc2nc1Cl,18%,71% (active),21.2%,24%,93% (active),16.3%,14%,24%,36.4%,26%,23%,30.1%,17%,30%,15.6%,29%,91% (active),-1.2%
Cc1c(N=Nc2ccccc2Cl)c(-c2ccccc2)nn1C(=S)S,16%,90% (active),96.2% (active),-1%,91% (active),98.2% (active),4%,95% (active),97.8% (active),-2%,92% (active),97.3% (active),-3%,85% (active),97.3% (active),-2%,93% (active),97.8% (active)
O=C(COc1ccc(Cl)cc1)OCCO,0%,0%,4.9%,-4%,0%,-5.75%,-3%,-1%,0.4%,3%,5%,40.4%,2%,4%,-5.6%,3%,5%,-25.6%
Cc1cc(OCCl)ccc1[N+](=O)[O-],-2%,26%,30.4%,-2%,32%,25.6%,-16%,67%,39.1%,-1%,55%,15.6%,15%,58%,19.9%,1%,80% (active),74.8% (active)
O=C(c1ccccc1)C1(C(=O)c2ccccc2)/C(=N\O)C2CCC1C2 (configuration not stated),7%,93% (active),6.05%,1%,96% (active),12.7%,-2%,95% (active),9.75%,-2%,94% (active),1.9%,0%,95% (active),53.1%,12%,93% (active),13.7%
CC1(C)OC(=O)C(=NNc2ccccc2[N+](=O)[O-])C(=O)O1,5%,4%,-6.9%,2%,19%,5.75%,2%,16%,1.25%,-2%,12%,29.4%,3%,21%,21.5%,2%,7%,18.1%
COC(CO)(OC)c1ccccc1,-163%,-65%,-0.65%,-50%,-50%,-2.9%,-66%,-49%,-9%,-63%,-70%,25.6%,-70%,-71%,-29.1%,-128%,-130%,3.5%
CS(=O)(=O)OCCN(CCOS(C)(=O)=O)c1ccc(C=Nc2ccc(-c3cnc(-c4ccc(Cl)cc4)s3)cc2)c(Cl)c1,1%,84% (active),90% (active),-3%,91% (active),95% (active),3%,90% (active),93.8% (active),-6%,90% (active),90.5% (active),3%,92% (active),92.3% (active),0%,89% (active),92.3% (active)
C=C1CC(C)(C)C(c2ccccc2)OC1=O (configuration not stated),1%,60%,53%,7%,80% (active),31.7%,8%,98% (active),97.1% (active),-4%,25%,5.55%,-7%,80% (active),73.5% (active),13%,87% (active),77.8% (active)
CC1CCCCC12C(C#N)(C#N)C2(C#N)C#N (configuration not stated),22%,90% (active),99.2% (active),30%,97% (active),99.3% (active),33%,97% (active),99.5% (active),8%,89% (active),99.2% (active),43%,97% (active),99.4% (active),41%,98% (active),99.3% (active)
[O-]c1c2cc(-[n+]3c(-c4ccccc4)cc(-c4ccccc4)cc3-c3ccccc3)cc1CO[C@@H](c1ccccc1)[C@H](c1ccccc1)OCCOCCO[C@@H](c1ccccc1)[C@H](c1ccccc1)OC2,97% (active),95% (active),87.5% (active),98% (active),95% (active),91.4% (active),98% (active),97% (active),88.4% (active),95% (active),97% (active),88.6% (active),97% (active),72% (active),89% (active),98% (active),94% (active),29.6%
N=C1C=CC(=C(c2ccc(N)cc2)c2ccc(N)cc2)C=C1,-2%,99% (active),98.8% (active),24%,98% (active),98.5% (active),8%,97% (active),97.8% (active),-15%,93% (active),96.8% (active),12%,98% (active),98.3% (active),-4%,97% (active),97.4% (active)
CC(=O)c1sc(Nc2ccc(Cl)c(Cl)c2)nc1C,8%,35%,95% (active),4%,19%,81% (active),27%,22%,97% (active),1%,35%,91.2% (active),1%,56%,81.8% (active),15%,47%,93.2% (active)
Cc1ccc2c(ccc3ccccc32)c1,-23%,42%,74.3% (active),1%,10%,16.4%,-7%,16%,57.5%,-25%,-12%,10.2%,-15%,38%,71% (active),-67%,39%,34.6%
ClC(Cl)(Cl)C1=CC2c3ccccc3C1c1ccccc12,-14%,91% (active),89.7% (active),0%,91% (active),21.6%,-7%,91% (active),87.8% (active),-3%,90% (active),22.8%,-9%,92% (active),28.7%,-6%,92% (active),89.5% (active)
C=C(c1ccccc1)[P+](c1ccccc1)(c1ccccc1)c1ccccc1,97% (active),99% (active),99.2% (active),99% (active),100% (active),99.6% (active),99% (active),99% (active),99.5% (active),97% (active),99% (active),99% (active),92% (active),99% (active),99% (active),98% (active),99% (active),99.5% (active)
Cc1cc2nc3[nH]c4c(Cl)cc(Cl)cc4c3nc2cc1C,26%,28%,-36.8%,14%,10%,-28.6%,3%,3%,-7.3%,-10%,5%,56.4%,-4%,8%,-70.8%,4%,19%,-20.6%
CC(=O)C1CCCCC1/C=C/[N+](=O)[O-] (configuration not stated),23%,93% (active),99.5% (active),16%,74% (active),99.7% (active),25%,93% (active),99.1% (active),6%,27%,99% (active),30%,91% (active),99.5% (active),42%,97% (active),99.2% (active)
c1ccc(CC(Nc2cccnc2)c2ccccc2)cc1 (configuration not stated),6%,56%,74.5% (active),-13%,24%,22.6%,-2%,74% (active),74.1% (active),-1%,28%,21.9%,24%,40%,56.1%,1%,60%,75.3% (active)
